The source of these data is PubChem BioAssay (NCI).

Among the test systems are NCI-H23 lung; NCI-H226 lung; NCI-H322M lung; HOP-62 NSCLC; NCI-H460 lung; HOP-92 NSCLC; NCI-H522 lung; A549/ATCC NSCLC; 786-0 renal; COLO 205 colon; DU-145 prostate; K-562 leukemia; MALME-3M melanoma; MDA-MB-231 breast; RXF 393 renal; SF-268 CNS; SF-295 CNS; SF-539 CNS; UACC-257 melanoma; M14 melanoma.
Test in all cases: NCI-60 one-dose screen, 48 h (100 = growth as untreated, 0 = no growth, -100 = all killed)
Conditions in all cases: 10 µM unless noted

“And” between values parts separate entries of the source, which are not always exact repeats. Identical values can stand only once. About 83,000 compounds went through this panel and 20% of them were active in at least one assay; those are over-represented in the sample as a whole.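 The endpoint reported here, percent growth, reads 100 for growth as untreated, 0 for no net growth and -100 for all cells dead.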 The source made the active and inactive calls. How the source made its calls: active means growth percent below 10; inactive means the rest.

As for `CN1CCCc2cc(/C=C3\SC(=S)N(C(Cc4ccc(O)cc4)C(=O)O)C3=O)ccc21` (stereo not given), the growth in the assay with NCI-H23 lung was 78% (inactive); in the assay with NCI-H226 lung, 99.8% (inactive); in the assay on NCI-H322M lung it was 108% (inactive); in the assay with HOP-62 NSCLC, 109% (inactive); in the assay on NCI-H460 lung, 107% (inactive); in the assay with HOP-92 NSCLC it was 93.8% (inactive). The growth is 91.5% (inactive) with NCI-H522 lung; 105% (inactive) in the assay on A549/ATCC NSCLC; 99.8% (inactive) with 786-0 renal; 112% (inactive) in the assay with COLO 205 colon; 104% (inactive) in the assay on DU-145 prostate; 91.3% (inactive) in the assay with K-562 leukemia. In addition, the growth in the assay on MALME-3M melanoma was 88.9% (inactive); with MDA-MB-231 breast, 96.1% (inactive); in the assay on RXF 393 renal, 99.4% (inactive); in the assay on SF-268 CNS it was 97.2% (inactive); in the assay with SF-295 CNS, 98.2% (inactive); in the assay with SF-539 CNS, 102% (inactive). The growth is 99.6% (inactive) in the assay on UACC-257 melanoma and 101% (inactive) in the assay on M14 melanoma.

Regarding `O=C(Nc1cc(C(F)(F)F)cc(C(F)(F)F)c1)c1cc(Cl)ccc1O`, the growth is -25.2% (active) and -11.5% (active) in the assay with NCI-H23 lung; -27.9% (active) with NCI-H226 lung; -3.01% (active) and 1.1% (active) in the assay on NCI-H322M lung; -27.3% (active) and -3.41% (active) with HOP-62 NSCLC; 0.0882% (active) and 2.21% (active) with NCI-H460 lung; -19.6% (active) and -14.1% (active) in the assay on HOP-92 NSCLC. For the same molecule, the growth with NCI-H522 lung is -45.5% (active) and -23% (active); in the assay on A549/ATCC NSCLC it was -7.9% (active) and 5.51% (active); with 786-0 renal it was -41.1% (active) and -48.8% (active); with COLO 205 colon, -83.1% (active) and -64.5% (active); with DU-145 prostate, 14.4% (inactive) and 5.91% (active); with K-562 leukemia, 2.85% (active) and 5.08% (active). Moreover, the growth in the assay on MALME-3M melanoma is -38.3% (active) and -37.1% (active); with MDA-MB-231 breast it was -11.4% (active) and -22.8% (active); in the assay with RXF 393 renal it was -40% (active) and -5.38% (active); with SF-268 CNS, 11.7% (inactive) and -7.95% (active); with SF-295 CNS, -63.1% (active) and -66.9% (active); with SF-539 CNS, -31% (active) and -18% (active). Moreover, the growth in the assay on UACC-257 melanoma was -52.7% (active) and -18.1% (active); in the assay with M14 melanoma it was -6.08% (active) and -32.7% (active).

Turning to `CCCCn1c(C(=O)c2c[nH]c3ccccc23)n[nH]c1=S`, the growth in the assay with NCI-H23 lung was 92.6% (inactive); in the assay with NCI-H226 lung, 92.5% (inactive); in the assay on NCI-H322M lung it was 96.7% (inactive); with HOP-62 NSCLC, 86% (inactive); in the assay on NCI-H460 lung, 98.7% (inactive); in the assay on HOP-92 NSCLC it was 89.4% (inactive). For the same molecule, the growth with NCI-H522 lung is 83.3% (inactive); in the assay on A549/ATCC NSCLC, 92.3% (inactive); with 786-0 renal, 102% (inactive); in the assay on COLO 205 colon it was 106% (inactive); in the assay with DU-145 prostate it was 104% (inactive); in the assay with K-562 leukemia it was 76.1% (inactive). The growth in the assay on MALME-3M melanoma was 111% (inactive); with MDA-MB-231 breast, 96.4% (inactive); in the assay on RXF 393 renal, 107% (inactive); in the assay on SF-268 CNS, 96.9% (inactive); with SF-295 CNS, 103% (inactive); in the assay with SF-539 CNS, 102% (inactive). Besides, the growth with UACC-257 melanoma is 94.8% (inactive); with M14 melanoma, 92.4% (inactive).

`CCCCCCCCn1ccc2cc(NC(=O)CN3CCN(c4nc(C)cc(N5CCCCC5)n4)CC3)ccc21`: the growth with NCI-H23 lung was 86% (inactive); in the assay with NCI-H226 lung, 86.1% (inactive); in the assay with NCI-H322M lung, 101% (inactive); in the assay on HOP-62 NSCLC, 100% (inactive); in the assay on NCI-H460 lung, 93.7% (inactive); in the assay with HOP-92 NSCLC, 102% (inactive). Further, the growth is 76.7% (inactive) with NCI-H522 lung; 83.4% (inactive) with A549/ATCC NSCLC; 88.4% (inactive) in the assay with 786-0 renal; 84.7% (inactive) with COLO 205 colon; 95.2% (inactive) with DU-145 prostate; 56% (inactive) in the assay on K-562 leukemia. Moreover, the growth is 112% (inactive) with MALME-3M melanoma; 85.7% (inactive) in the assay with MDA-MB-231 breast; 86.9% (inactive) with RXF 393 renal; 93.3% (inactive) with SF-268 CNS; 103% (inactive) in the assay with SF-295 CNS; 105% (inactive) in the assay with SF-539 CNS. Further, the growth is 115% (inactive) in the assay with UACC-257 melanoma and 90.6% (inactive) in the assay on M14 melanoma.

`NS(=O)(=O)OCC1OC(n2cnc3cncnc32)C(O)C1O` (stereo not given): the growth with NCI-H23 lung is 6.16% [0.1 µM] (active) and 3.98% [0.1 µM] (active); in the assay with NCI-H226 lung it was 16.8% [0.1 µM] (inactive); in the assay with NCI-H322M lung, -26.7% [0.1 µM] (active) and 12.1% [0.1 µM] (inactive); in the assay with HOP-62 NSCLC, -21.5% [0.1 µM] (active) and -12.7% [0.1 µM] (active); in the assay on NCI-H460 lung it was 2.5% [0.1 µM] (active) and 0.409% [0.1 µM] (active); with HOP-92 NSCLC it was 10.2% [0.1 µM] (inactive) and 3.58% [0.1 µM] (active). Moreover, the growth is 2.73% [0.1 µM] (active) and -11.8% [0.1 µM] (active) in the assay on NCI-H522 lung; 11.1% [0.1 µM] (inactive) and 13.4% [0.1 µM] (inactive) in the assay with A549/ATCC NSCLC; 8.57% [0.1 µM] (active) and 11.9% [0.1 µM] (inactive) with 786-0 renal; 32.2% [0.1 µM] (inactive) and 27.1% [0.1 µM] (inactive) in the assay on COLO 205 colon; 13.2% [0.1 µM] (inactive) in the assay with DU-145 prostate; 9.29% [0.1 µM] (active) and 7.85% [0.1 µM] (active) in the assay with K-562 leukemia. Moreover, the growth is 81.6% [0.1 µM] (inactive) and 50.7% [0.1 µM] (inactive) with MALME-3M melanoma; -25.1% [0.1 µM] (active) and -14.3% [0.1 µM] (active) in the assay on MDA-MB-231 breast; 11.7% [0.1 µM] (inactive) and 1.25% [0.1 µM] (active) in the assay on RXF 393 renal; 9.46% [0.1 µM] (active) and 13.5% [0.1 µM] (inactive) with SF-268 CNS; 24% [0.1 µM] (inactive) in the assay on SF-295 CNS; -2.66% [0.1 µM] (active) and -4.82% [0.1 µM] (active) with SF-539 CNS. Also, the growth is 60.8% [0.1 µM] (inactive) and 58.2% [0.1 µM] (inactive) with UACC-257 melanoma; 31.1% [0.1 µM] (inactive) and 16.6% [0.1 µM] (inactive) with M14 melanoma.

For the molecule `CCOC(=O)c1c(-c2ccc(C)cc2)c(C#N)c(=O)n(-c2cccc(C(F)(F)F)c2)c1N`, the growth with NCI-H23 lung is 98.6% (inactive); in the assay on NCI-H226 lung, 100% (inactive); in the assay with NCI-H322M lung, 103% (inactive); in the assay with HOP-62 NSCLC, 99.8% (inactive); in the assay on NCI-H460 lung it was 104% (inactive); in the assay with HOP-92 NSCLC, 90.9% (inactive). In addition, the growth with NCI-H522 lung is 94.6% (inactive); in the assay on A549/ATCC NSCLC it was 101% (inactive); in the assay with 786-0 renal, 102% (inactive); in the assay with COLO 205 colon, 106% (inactive); in the assay with DU-145 prostate it was 108% (inactive); in the assay on K-562 leukemia, 97.8% (inactive). Moreover, the growth is 99.4% (inactive) with MALME-3M melanoma; 97.9% (inactive) with MDA-MB-231 breast; 101% (inactive) with RXF 393 renal; 97% (inactive) with SF-268 CNS; 100% (inactive) in the assay with SF-295 CNS; 97.2% (inactive) with SF-539 CNS. Moreover, the growth in the assay with UACC-257 melanoma is 101% (inactive); in the assay with M14 melanoma it was 106% (inactive).

As for `C=C1C(=O)O[C@H]2[C@H]1CC/C(COC(=O)NCCCCNC(=O)OC/C1=C/CC[C@@]3(C)O[C@H]3[C@H]3OC(=O)C(=C)[C@@H]3CC1)=C\CC[C@@]1(C)O[C@@H]21`, the growth with NCI-H23 lung is 38.3% (inactive); in the assay on NCI-H226 lung, 53.2% (inactive); in the assay on NCI-H322M lung, 98.5% (inactive); in the assay with HOP-62 NSCLC, 73.8% (inactive); in the assay on NCI-H460 lung, 102% (inactive); in the assay on HOP-92 NSCLC it was -32.8% (active). For the same molecule, the growth in the assay with NCI-H522 lung was -61.4% (active); with A549/ATCC NSCLC, 94.9% (inactive); in the assay on 786-0 renal, 22.7% (inactive); in the assay with COLO 205 colon it was -43.4% (active); in the assay with DU-145 prostate, 45.8% (inactive); with K-562 leukemia, 4.14% (active). Also, the growth in the assay with MALME-3M melanoma was -39.3% (active); with MDA-MB-231 breast, 24% (inactive); with RXF 393 renal it was -30.2% (active); with SF-268 CNS it was 48.7% (inactive); in the assay on SF-295 CNS it was 99% (inactive); in the assay with SF-539 CNS, -23.6% (active). Also, the growth in the assay on UACC-257 melanoma was 2.94% (active); in the assay with M14 melanoma it was 11.5% (inactive).
